Values joined by “and” are separate entries in the source; they are usually repeats but may differ in a detail not shown here. Identical values can stand only once. Active and inactive are the calls of the source.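 How the source made its calls, unless noted: active means normalized viability below 100% at a tested concentration; inactive means the rest.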

The values that follow come from PubChem BioAssay.

Assay [1] in a line: viability loss with induced miR-34 in A549 – imaging, A549 dox-inducible miR-34, nuclei and caspase counts, primary screen (AID 1347080;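 active means compounds whose cell count with miR-34 switched on is under 0.7 times the count with it off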). The settings on record: A549 miR-34 inducible, Hoechst nuclei count, 48 h.
A short description of assay [2]: MELAS cybrid and Rieske KO viability enhancers – cell-based, MELAS cybrids, Rieske KO mouse fibroblasts, CellTiter-Glo, primary screen (AID 1508586;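 active means mean z-score across replicates of 1.96 or higher in either the MELAS or the Rieske mutant cell line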;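 further: z relative to plate mean and SD of compound and empty wells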). As to conditions: low glucose. Background: Cellular ATP, detected with luciferase, serves as a proxy for viable cell number.
For assay [3], the target named is NAD(+) hydrolase SARM1 (Homo sapiens) (UniProt Q6SZW1). In words: blocking NAD cleavage by SARM1 SAM-TIR – cell lysate, NAD-Glo luminescence (AID 1508614;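 active means compound whose remaining NAD level is above about 45 nM, limit read from the data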). The settings on record: SAM-TIR HEK293T lysate NADase, at 1 µM, stronger effect = higher value.
Sequence of NAD(+) hydrolase SARM1 (Homo sapiens) (Q6SZW1 whole entry, looked up): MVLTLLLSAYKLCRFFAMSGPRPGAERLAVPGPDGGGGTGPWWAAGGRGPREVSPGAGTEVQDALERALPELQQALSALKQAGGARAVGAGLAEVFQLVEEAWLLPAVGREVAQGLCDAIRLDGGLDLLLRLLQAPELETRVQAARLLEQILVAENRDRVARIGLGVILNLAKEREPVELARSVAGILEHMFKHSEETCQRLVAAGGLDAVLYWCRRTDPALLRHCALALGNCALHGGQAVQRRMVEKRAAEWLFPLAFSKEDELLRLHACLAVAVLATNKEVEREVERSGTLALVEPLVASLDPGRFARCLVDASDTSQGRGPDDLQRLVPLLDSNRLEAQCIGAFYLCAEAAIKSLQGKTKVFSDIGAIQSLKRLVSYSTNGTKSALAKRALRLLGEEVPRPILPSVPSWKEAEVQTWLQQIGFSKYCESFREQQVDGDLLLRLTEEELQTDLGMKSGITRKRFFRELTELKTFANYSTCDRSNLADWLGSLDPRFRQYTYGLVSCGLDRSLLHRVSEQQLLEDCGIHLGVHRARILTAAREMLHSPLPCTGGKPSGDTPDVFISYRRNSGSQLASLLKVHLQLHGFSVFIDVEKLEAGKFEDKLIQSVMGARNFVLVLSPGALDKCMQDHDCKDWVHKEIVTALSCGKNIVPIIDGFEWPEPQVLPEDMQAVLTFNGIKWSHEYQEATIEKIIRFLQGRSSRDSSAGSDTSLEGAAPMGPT
A short description of assay [4]: P. berghei load reduction in hepatocytes – cell-based, HepG2, luciferase luminescence, HepG2 viability, primary screen (AID 624349; in the data active means parasite load remaining mostly below about 12%, no sharp cut-off; inactive means mostly above about 10%;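 further: 100% = mean of DMSO negative control wells on the same plate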). The settings on record: P. berghei liver stage in HepG2, luciferase luminescence, concentration not given here; parasite load remaining: stronger effect = lower value; viability: measured here: HepG2 viability without parasites.
Assay [5] in a line: galactose survival enhancers in mitochondrial complex I cybrids – cell-based, galactose medium, ATP luminescence, primary screen (AID 1645843;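 active means z-score of at least 1.8 in each of two replicates, scored against plate mean and spread of sample wells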;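 further: positive z means more ATP and so rescue of galactose-driven cybrid death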). The settings on record: complex I mutant cybrid cells, 72 h, stronger effect = higher value.
Assay [6] concerns the target Mitogen-activated protein kinase 7 (Homo sapiens) (UniProt Q13164). The assay can be described thus: Gal4-ERK5 driven luciferase induction – cell-based, HTS, primary screen (AID 1508626;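 active means luciferase signal above three times the same-plate solvent-only control wells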;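 further: luciferase driven by Gal4-ERK5 fusion binding five Gal4 sites before minimal TATA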). The settings on record: HeLa Gal4-ERK5 transactivation, 18 h, at 5 µM, stronger effect = higher value.
Assay [7] can be described thus: drug combination growth inhibition, ovarian cancer – cell-based, oncology-focused library, rucaparib conditional, profiling panel (AID 1508598). As to conditions: patient-derived ovarian cancer cells, CellTiter-Glo viability, 144 h, stronger effect = lower value.
The mark [8] stands for this setting: stronger effect = lower value, cell number ratio, induced over uninduced.
The mark [9] stands for this setting: measured here: relative caspase fold change +Dox/-Dox.
Where [10] appears, read: measured here: total cells with miR-34 induction, stronger effect = lower value.
Setting [11] is: measured here: total cells without miR-34 induction.
Setting [12] is: MELAS cybrid survival, CellTiter-Glo 48 h, stronger effect = higher value.
The mark [13] stands for this setting: Rieske KO mouse fibroblast survival, CellTiter-Glo 72 h.

Sequence of Mitogen-activated protein kinase 7 (Homo sapiens) (Q13164 whole entry, looked up, the tested form may be a part): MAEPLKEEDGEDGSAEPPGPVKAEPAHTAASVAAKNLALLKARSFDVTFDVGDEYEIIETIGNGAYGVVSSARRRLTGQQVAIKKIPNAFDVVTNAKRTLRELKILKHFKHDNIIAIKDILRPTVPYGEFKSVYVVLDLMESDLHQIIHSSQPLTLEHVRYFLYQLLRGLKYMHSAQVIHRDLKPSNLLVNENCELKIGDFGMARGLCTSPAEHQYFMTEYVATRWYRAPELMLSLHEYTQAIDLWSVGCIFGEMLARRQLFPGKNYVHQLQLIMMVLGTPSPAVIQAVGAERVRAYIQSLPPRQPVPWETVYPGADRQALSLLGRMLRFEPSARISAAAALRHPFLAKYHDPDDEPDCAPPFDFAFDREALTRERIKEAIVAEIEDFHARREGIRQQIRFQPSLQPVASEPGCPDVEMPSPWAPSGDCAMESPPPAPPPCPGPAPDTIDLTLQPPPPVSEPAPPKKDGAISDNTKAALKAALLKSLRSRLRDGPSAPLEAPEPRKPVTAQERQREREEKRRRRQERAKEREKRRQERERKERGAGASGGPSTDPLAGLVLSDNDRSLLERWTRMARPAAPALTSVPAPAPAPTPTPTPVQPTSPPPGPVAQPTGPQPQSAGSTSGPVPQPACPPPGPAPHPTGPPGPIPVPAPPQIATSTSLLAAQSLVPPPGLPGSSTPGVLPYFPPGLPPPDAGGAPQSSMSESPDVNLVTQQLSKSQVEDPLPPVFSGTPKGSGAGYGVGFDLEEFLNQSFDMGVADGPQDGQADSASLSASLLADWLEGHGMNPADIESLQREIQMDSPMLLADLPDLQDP

Regarding `CCOc1nc2cccc(C(=O)OCc3oc(=O)oc3C)c2n1Cc1ccc(-c2ccccc2-c2noc(=O)[nH]2)cc1`, the fold change in assay [1] (setting [8]) was 0.946 (inactive); in assay [1] (setting [9]), 0.471. Moreover, the cell count came to 8160 in assay [1] (setting [10]) and 8630 in assay [1] (setting [11]). For the same molecule, the results for the z-score in assay [2] (setting [12]) and in assay [2] (setting [13]) were 0.0175 (inactive) and -0.018, respectively. Moreover, the remaining NAD in assay [3] is 10 nM (inactive).

As a reminder, the viability is a read-out of living cells in per cent, often relative to untreated cells. With `CC(C)(O/N=C(\C(=O)N[C@@H]1C(=O)N2C(C(=O)[O-])=C(C[n+]3ccccc3)CS[C@H]12)c1csc(N)n1)C(=O)O`, in assay [4], the parasite load remaining was 53.2% (inactive) and 19.3% (inactive). The viability in assay [4] is 114% and 70%. The fold change is 0.844 (inactive) and 0.909 (inactive) in assay [1] (setting [8]); 1.51 and 1.02 in assay [1] (setting [9]). For the same molecule, the cell count is 8430 and 9490 in assay [1] (setting [10]); 9990 and 10400 in assay [1] (setting [11]). Also, the z-score in assay [2] (setting [12]) is -0.0556 (inactive) and 0.494 (inactive); in assay [2] (setting [13]), -0.289 and -0.00761; in assay [5], 0.025 (inactive). Moreover, the remaining NAD in assay [3] is 10 nM (inactive).

For `N#Cc1ccc2[nH]cc(CCCCN3CCN(c4ccc5oc(C(N)=O)cc5c4)CC3)c2c1`, the values for the fold change in assay [1] (setting [8]) and in assay [1] (setting [9]) were 0.968 (inactive) and 0.515, respectively. For the same molecule, the cell count in assay [1] (setting [10]) worked out at 6440; in assay [1] (setting [11]) it was 6650. Further, the z-score is -0.594 (inactive) in assay [2] (setting [12]) and -0.181 in assay [2] (setting [13]). The remaining NAD in assay [3] is 10 nM (inactive).

For the molecule `CO[C@H]1C[C@H](O[C@H]2[C@H](C)[C@@H](O[C@@H]3O[C@H](C)C[C@H](N(C)C)[C@H]3OC(C)=O)[C@@H](C)C[C@@]3(CO3)C(=O)[C@H](C)[C@@H](OC(C)=O)[C@@H](C)[C@@H](C)OC(=O)[C@@H]2C)O[C@@H](C)[C@@H]1OC(C)=O`, the parasite load remaining in assay [4] was 27.9% (inactive) and 46.8% (inactive). Further, the viability in assay [4] is 46.5% and 147%. Also, the fold change in assay [1] (setting [8]) is 0.951 (inactive) and 0.962 (inactive); in assay [1] (setting [9]) it was 1.2 and 1.02. The cell count is 9570 and 9780 in assay [1] (setting [10]); 10100 and 10200 in assay [1] (setting [11]). The z-score in assay [2] (setting [12]) was 0.411 (inactive) and -0.389 (inactive); in assay [2] (setting [13]), -0.0819 and -0.533; in assay [5], 0.095 (inactive). For the same molecule, the luciferase signal in assay [6] is 232 AU (inactive).

Consider `C[C@]12C=CC(=O)C=C1CC[C@@H]1[C@H]2C(=O)C[C@@]2(C)[C@H]1CC[C@@]2(O)C(=O)CO`, for which the fold change in assay [1] (setting [8]) is 0.899 (inactive); in assay [1] (setting [9]), 0.898. Moreover, the cell count in assay [1] (setting [10]) is 7790; in assay [1] (setting [11]), 8660. For the same molecule, the z-score in assay [2] (setting [12]) was -0.304 (inactive); in assay [2] (setting [13]) it was -0.016. Besides, the viability in assay [7] (at 0.000305 µM, OCI-C5x cells, with rucaparib 10 µM, 100% = cells with rucaparib alone) is 112% (inactive); in assay [7] (at 0.000305 µM, OCI-C5x cells, without rucaparib), 111% (inactive); in assay [7] (at 0.000305 µM, OCI-P5x cells, with rucaparib 20 µM, 100% = cells with rucaparib alone), 93.3% (active); in assay [7] (at 0.000305 µM, OCI-P5x cells, without rucaparib) it was 93.5% (active); in assay [7] (at 0.00122 µM, OCI-C5x cells, with rucaparib 10 µM, 100% = cells with rucaparib alone), 111% (inactive); in assay [7] (at 0.00122 µM, OCI-C5x cells, without rucaparib), 107% (inactive). The viability is 95.9% (active) in assay [7] (at 0.00122 µM, OCI-P5x cells, with rucaparib 20 µM, 100% = cells with rucaparib alone); 93.2% (active) in assay [7] (at 0.00122 µM, OCI-P5x cells, without rucaparib); 107% (inactive) in assay [7] (at 0.00488 µM, OCI-C5x cells, with rucaparib 10 µM, 100% = cells with rucaparib alone); 102% (inactive) in assay [7] (at 0.00488 µM, OCI-C5x cells, without rucaparib); 91% (active) in assay [7] (at 0.00488 µM, OCI-P5x cells, with rucaparib 20 µM, 100% = cells with rucaparib alone); 90.1% (active) in assay [7] (at 0.00488 µM, OCI-P5x cells, without rucaparib). For the same molecule, the viability was 110% (inactive) in assay [7] (at 0.0195 µM, OCI-C5x cells, with rucaparib 10 µM, 100% = cells with rucaparib alone); 102% (inactive) in assay [7] (at 0.0195 µM, OCI-C5x cells, without rucaparib); 88.4% (active) in assay [7] (at 0.0195 µM, OCI-P5x cells, with rucaparib 20 µM, 100% = cells with rucaparib alone); 84.5% (active) in assay [7] (at 0.0195 µM, OCI-P5x cells, without rucaparib); 109% (inactive) in assay [7] (at 0.0781 µM, OCI-C5x cells, with rucaparib 10 µM, 100% = cells with rucaparib alone); 101% (inactive) in assay [7] (at 0.0781 µM, OCI-C5x cells, without rucaparib). The viability in assay [7] (at 0.0781 µM, OCI-P5x cells, with rucaparib 20 µM, 100% = cells with rucaparib alone) was 85% (active); in assay [7] (at 0.0781 µM, OCI-P5x cells, without rucaparib), 88.3% (active); in assay [7] (at 0.313 µM, OCI-C5x cells, with rucaparib 10 µM, 100% = cells with rucaparib alone), 120% (inactive); in assay [7] (at 0.313 µM, OCI-C5x cells, without rucaparib) it was 94.4% (active); in assay [7] (at 0.313 µM, OCI-P5x cells, with rucaparib 20 µM, 100% = cells with rucaparib alone), 85.2% (active); in assay [7] (at 0.313 µM, OCI-P5x cells, without rucaparib), 78.8% (active). Also, the viability in assay [7] (at 1.25 µM, OCI-C5x cells, with rucaparib 10 µM, 100% = cells with rucaparib alone) was 111% (inactive); in assay [7] (at 1.25 µM, OCI-C5x cells, without rucaparib), 97.7% (active); in assay [7] (at 1.25 µM, OCI-P5x cells, with rucaparib 20 µM, 100% = cells with rucaparib alone) it was 85.8% (active); in assay [7] (at 1.25 µM, OCI-P5x cells, without rucaparib), 76.5% (active); in assay [7] (at 5 µM, OCI-C5x cells, with rucaparib 10 µM, 100% = cells with rucaparib alone), 115% (inactive); in assay [7] (at 5 µM, OCI-C5x cells, without rucaparib) it was 98.1% (active). Further, the viability was 75.2% (active) in assay [7] (at 5 µM, OCI-P5x cells, with rucaparib 20 µM, 100% = cells with rucaparib alone) and 77.4% (active) in assay [7] (at 5 µM, OCI-P5x cells, without rucaparib).
